In the library only some 2.3% were active in any assay of this set; here they are far more common.
MsrA inh: bovine MsrA enzyme inhibitors, primary screen, biochemical, absorbance, HTS; purified bovine MsrA, absorbance read-out; 0.75% of 360,000 active; AID 651718, 2012; inhibition, % at 15.5 µM; in the data active = inhibition above about 4.5%
bovine MsrA act: bovine MsrA enzyme activators, primary screen, biochemical, absorbance, HTS; 0.3% of 360,000 active; purified bovine MsrA, absorbance read-out; activation, % at 10.6 µM; in the data active = activation above about 7.5%
PP5 inh: PP5 phosphatase inhibitors, primary screen, biochemical, fluorescence | Serine/threonine-protein phosphatase 5 (Homo sapiens), P53041 | purified PP5c, OMFP substrate fluorescence | inhibition, % at 6.7 µM | 0.18% of 320,000 active | AID 1987, 2009;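 active = inhibition above the campaign's mean inhibition across all tested compounds plus 3 SD, cut at about 9.5% in these data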
ZTA counter: counter-screen for EBNA-1 inhibitors: inhibitors of Epstein-Barr virus ZTA; 0.15% of 320,000 active; inhibition, % at 11 µM; ZTA-DNA binding, fluorescence polarization; in the data active = inhibition above about 33%
Target sequence (P03206 whole entry, looked up): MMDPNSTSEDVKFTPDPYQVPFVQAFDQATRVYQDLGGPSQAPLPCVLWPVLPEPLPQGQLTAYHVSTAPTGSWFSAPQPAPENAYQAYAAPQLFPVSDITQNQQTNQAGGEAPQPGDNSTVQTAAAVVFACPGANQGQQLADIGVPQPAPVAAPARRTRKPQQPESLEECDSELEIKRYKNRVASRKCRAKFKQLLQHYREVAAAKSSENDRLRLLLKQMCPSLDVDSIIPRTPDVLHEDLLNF
PP1 inh: PP1-alpha phosphatase inhibitors, primary screen, counter-screen for PP5 inhibitor project, biochemical, fluorescence, OMFP substrate, single point; Serine/threonine-protein phosphatase PP1-alpha catalytic subunit (Homo sapiens), P62136; purified PP1alpha; inhibition, % at 6.7 µM; 0.9% of 320,000 active;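 active = inhibition above the mean inhibition of all tested compounds plus 3 SD, computed separately for each screening campaign, cut at about 15% in these data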
Target sequence (P62136 whole entry, looked up): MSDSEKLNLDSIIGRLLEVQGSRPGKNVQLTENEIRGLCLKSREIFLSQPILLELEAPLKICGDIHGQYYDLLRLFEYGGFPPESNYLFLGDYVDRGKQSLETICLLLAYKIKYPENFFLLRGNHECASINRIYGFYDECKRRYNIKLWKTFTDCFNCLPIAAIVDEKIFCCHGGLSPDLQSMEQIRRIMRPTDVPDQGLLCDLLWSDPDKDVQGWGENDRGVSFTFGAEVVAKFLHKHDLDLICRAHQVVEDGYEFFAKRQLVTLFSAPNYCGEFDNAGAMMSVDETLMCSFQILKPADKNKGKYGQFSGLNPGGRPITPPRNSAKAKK
EBNA-1 inh: EBNA-1 DNA-binding inhibitors, primary screen, biochemical, fluorescence polarization. inhibition, % at 14.8 µM. 0.34% of 300,000 active; in the data active = inhibition above about 28%
Zta DNA confirm: EBV Zta binding to ZRE DNA, inhibitors, confirmation, biochemical, fluorescence polarization, triplicate; inhibition, % at 11.1 µM; AID 2361, 2010; shares compounds with ZTA counter; 30% of 320 active;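 active = mean inhibition across triplicate runs above the hit threshold derived for the original primary screen, cut at about 33% in these data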
EBNA-1 counter: EBNA-1 DNA-binding inhibition, counter-screen for ZTA inhibitor project, biochemical, fluorescence polarization | shares compounds with ZTA counter | inhibition, % at 14.8 µM | 320 tested, under 10 active; call rule not given here
Numbers stand for hits; i = inactive; nt = no result shown.

SMILES	MsrA inh	bovine MsrA act	PP5 inh	ZTA counter	PP1 inh	EBNA-1 inh	Zta DNA confirm	EBNA-1 counter
CC(=O)c1ccc(N2CCN(S(=O)(=O)c3cc(-c4cc(C)no4)ccc3C(C)C)CC2)cc1	i	i	i	i	i	i	nt	nt
COc1ccc(C(=O)N/C(=C/c2cccs2)C(=O)NC(C)(C)C)cc1OC	i	i	i	i	i	i	nt	nt
N/C(=N\OC(=O)COc1ccc(Br)cc1Cl)c1ccccn1	i	i	i	74	i	i	i	i
C=CCOc1ccc(/C=C2\SC(=S)N(N3CCOCC3)C2=O)cc1	i	i	i	41	i	i	i	i
Cc1cc(Nc2cccc(F)c2)n2nc(C)nc2n1	i	i	i	107	i	i	i	i
Oc1c(Cl)cc(CN2CCCCC2)c2cccnc12	nt	i	i	i	i	i	nt	nt
CCc1ccc([C@@H]2CC=C(C(=O)O)[C@H](c3ccc(C)cc3)N2S(=O)(=O)c2ccc(C)cc2)cc1	i	i	nt	nt	nt	nt	nt	nt
Cc1ccc(NC(=O)CCc2nnc(SCC(=O)Nc3ccccc3C)n2C)cc1Cl	i	i	i	69	i	i	i	i
O=C(CCc1nnc(CCc2ccccc2)o1)NC(c1cccnc1)C(F)(F)F (stereo unspecified)	i	i	i	i	i	i	nt	nt
Cc1ccc([N+](=O)[O-])cc1NC(=O)C1CCN(S(C)(=O)=O)CC1	i	i	i	49	i	i	i	i
Cc1ccc(C(=O)Nc2ccccc2-c2ccccc2)o1	i	i	i	i	i	i	nt	nt
C=CCn1c(NS(=O)(=O)c2ccccc2)c(S(=O)(=O)c2ccc(C)cc2)c2nc3ccccc3nc21	i	i	13	56	30	i	i	i
Cc1cccc(C)c1NC(=S)NCCc1ccccn1	i	i	i	34	i	i	i	i
COc1ccc(C2=NN(C(C#N)c3ccc(OC)cc3)C(c3ccccc3)C2)cc1 (stereo unspecified)	i	i	i	35	i	i	i	i
CCOC(=O)c1ccc(NC(=O)CCc2nc(-c3ccc(C)cc3)no2)cc1	i	i	i	35	i	i	i	i
C#CCOCCOCCOCCNc1nc(N2CCN(C(=O)C([C@@H](C)CC)n3cc(C(N)CC(C)C)nn3)CC2)nc(N2CCN(C(=O)[C@H](CCC(=O)O)n3cc(C(N)[C@H](C)CC)nn3)CC2)n1 (stereo partly specified)	i	i	i	58	i	i	i	i
COc1ccccc1CN1C(=O)[C@@H]2C(CCC(N)=O)NC3(C(=O)Nc4c3ccc(Cl)c4C)[C@@H]2C1=O (stereo partly specified)	i	i	i	i	i	i	nt	nt
Cc1ccc2sc(NC(=O)CSc3nc(C)cc(C)c3C#N)nc2c1	i	i	i	38	i	i	i	i
CCn1c(CSc2nccn2C)nc2cc(C(=O)O)ccc21	nt	i	i	38	i	i	i	i
O=C(NCCN1C(=O)S/C(=C/c2ccccc2)C1=O)C1CCCN1C(=O)c1cccs1 (stereo unspecified)	i	i	i	i	i	i	nt	nt
CCS(=O)(=O)Nc1cccc(-c2ccc3nnc(C)n3n2)c1	i	nt	i	i	i	i	nt	nt
CCN(CC)c1ccc(/C=N\NC(N)=O)cc1	i	i	i	i	i	i	nt	nt
OC(Cn1cnnc1)c1ccccc1 (stereo unspecified)	i	i	i	53	i	i	i	i
CCOC(=O)C1CCCCN1Cc1ccc(OC)c(OC)c1 (stereo unspecified)	i	i	i	34	i	i	i	i
Cc1ccccc1/C=C/c1cccc[n+]1C	i	i	nt	nt	nt	nt	nt	nt
SMILES	MsrA inh	bovine MsrA act	PP5 inh	ZTA counter	PP1 inh	EBNA-1 inh	Zta DNA confirm	EBNA-1 counter
Cn1cnc([N+](=O)[O-])c1S(=O)(=O)c1cccc(Cl)c1	i	i	i	i	i	i	nt	nt
CCOC(=O)Cc1csc(NC(=O)COc2ccccc2OCC)n1	i	i	i	48	i	i	i	i
Cc1ccc(O)c(CNCCNCc2cc(C)ccc2O)c1	i	i	i	46	i	i	i	i
COC(=O)c1cc(NC(=O)c2cc(C(C)(C)C)nn2Cc2ccc(F)cc2)ccc1N1CCOCC1	i	i	i	i	i	i	nt	nt
Nc1nc2c(ncn2[C@@H]2O[C@H](C(=O)N[C@@H](Cc3ccccc3)C(=O)NCC3CCCCC3)[C@@H](O)[C@H]2O)c(=O)[nH]1	i	nt	nt	nt	nt	nt	nt	nt
CCOC(=O)C1(Cc2cccc(OC)c2)CCN(CC=C(C)C)CC1	i	i	i	95	i	i	i	i
COc1cccc(CNC(=O)CSc2nnc3c(n2)[nH]c2ccc(C)cc23)c1	i	i	i	i	i	i	nt	nt
C#CCOc1c(/C=C\c2nc(O)c([N+](=O)[O-])c(=O)[nH]2)cc(Br)cc1OC	i	i	i	50	i	i	i	i
COCCCN=C(c1ccco1)n1c(=S)nc(-c2ccco2)n(CCCOC)c1=S	i	i	i	i	i	i	nt	nt
O=C(O)c1ccc(-c2ccc(/C=c3/sc4nc5ccccc5n4c3=O)o2)cc1Cl	i	i	i	34	i	i	53	i
CCOc1ccc(N2C(=O)CC(N(CCc3ccc(OC)c(OC)c3)C(=O)/C=C/C(=O)O)C2=O)cc1 (stereo unspecified)	i	i	i	i	i	i	nt	nt
CC(Nc1cc(N2CCNCC2)ccc1[N+](=O)[O-])c1ccccc1 (stereo unspecified)	i	i	i	i	i	i	nt	nt
COCc1cc(C)n(CC(=O)Nc2cc(C)cc(C)c2)c(=O)c1C#N	i	i	i	i	i	i	nt	nt
O=c1[nH]c(/C=C\c2cccc(Cl)c2)nc(O)c1[N+](=O)[O-]	i	i	i	40	i	i	38	i
CC(C)Oc1ccc(CCNC(=O)CC2C(=O)NCCN2C)cc1 (stereo unspecified)	i	i	i	52	i	i	i	i
CCOc1ccccc1NC(=O)CCS(=O)(=O)c1ccc2c(c1)CCN2C(C)=O	i	i	i	i	i	i	nt	nt
CCN(CC)CCn1c(SCC(=O)Nc2ccc(F)cc2)nc2c(sc3ccccc32)c1=O	nt	nt	i	38	i	i	i	i
O=C(Nc1ccccc1)N1CCN(S(=O)(=O)c2ccccc2)CC1	i	i	i	i	i	i	nt	nt
COc1ccc(NC(=O)/C(C#N)=C\c2ccc(-c3cccc(C(=O)O)c3C)o2)cc1	i	i	i	i	i	i	nt	nt
C/C(=N/Nc1ccnc2cc(Cl)ccc12)c1ccc(O)cc1	i	i	i	i	i	i	nt	nt

Screens from PubChem.
